Data: PubChem BioAssay (EPA / NIEHS)
Inconclusive results are not listed. Activity calls are given as the source filed them. How the source made its calls: active means hit-call score of the fitted dose curve at least 0.9, where 1 is the maximum; inconclusive means response in the unintended direction; inactive means score below 0.9.

Each molecule was assayed on organic anion transporter (SLCO1B1), SLCO1B1 (gene 10599) (assay: CLD_SLCO1B1_48hr: CellzDirect (CLD) Gene Expression Assay for organic anion transporter (SLCO1B1) at 48 hours (AID 2283707)).
Procedure: CLD_48hr is a cell-based, multiplexed-readout assay that uses hepatocyte, a human liver primary cell, with measurements taken at 48 hours after chemical dosing in a 96-well plate.CLD_SLCO1B1_48hr is one of 16 assay component(s) measured or calculated from the CLD_48hr assay. It is designed to make measurements of mRNA induction, a form of inducible reporter, as detected with chemiluminescence signals by Quantitative Nuclease Protection Assay (qNPA) technology.Data from the assay component CLD_SLCO1B1_48hr was analyzed at the endpoint, CLD_SLCO1B1_48hr, in the positive analysis fitting direction relative to DMSO as the negative control and baseline of activity. Using a type of inducible reporter, gain-of-signal activity can be used to understand changes in the reporter gene as they relate to the gene SLCO1B1. Furthermore, this assay endpoint can be referred to as a primary readout. To generalize the intended target to other relatable targets, this assay endpoint is annotated to the transporter intended target family, where subfamily is organic anion transporter.
Human hepatocyte cultures were treated daily for two consecutive days with fresh dosing solutions containing appropriate concentrations of the 320 ToxCast chemicals (chemical identities were blinded to CellzDirect and other ToxCast collaborators), vehicle control (0.2% DMSO), and positive control inducers as summarized in Table 1. Due to the large number of treatment groups and chemicals examined, the ToxCast chemicals were divided into two groups (spanning two independent cultures of hepatocytes from separate donor preparations (Hu778: ToxCast plates 1 and 2; Hu776: ToxCast plates 3 and 4). Each preparation of human hepatocyte cultures was treated with respective vehicle control, medium only control, set of six positive controls/reference chemicals for the five hepatic receptor pathways, and a subset of eight of the ToxCast chemicals (indoxacarb, pyrithiobac-sodium, norflurazon, cyhalofop-butyl, methomyl, thiram, acetochlor, and propiconazole). These replicate data, coupled with internal replicates designed within the blinded ToxCast chemical library, provided additional data to evaluate interindividual differences between hepatocyte preparations and their potential impact on chemical profiles.Cell morphology and integrity were evaluated using phase-contrast microscopy as an indicator of hepatocyte cell health (Tyson & Green, 1987). Cultures for each treatment group (i.e., media, vehicle [0.2% DMSO], positive control inducers [multiple concentrations], and the ToxCast chemicals [multiple concentrations]) were observed and cell morphology was assessed relative to vehicle control cultures at each harvest time point (0, 6, 24, or 48 h). […] Images were evaluated at the conclusion of the study to assess changes in cell integrity and account for the effects of chemical exposure on uncharacteristic changes in concentration-dependent gene expression profiles. The results from these determinations of apparent cytotoxicity were annotated (yes/no) alongside the corresponding qNPA data for reference.At the conclusion of each treatment period, hepatocyte cultures (96-well) were washed with 1 volume of HBSS, lysed by addition of 25 ul ArrayPlate lysis buffer (HTG, Tucson, AZ), and 70 ul/well of Denaturation Oil, denatured by incubation at 95C for 10 min, and frozen at approximately -70C until analysis by nuclease protection assay (qNPA) (Roberts et al., 2007). For qNPA analysis, cell lysates were thawed at 50C for approximately 30 min, qNPA probes were added, and samples were incubated at 95C for 10 min to begin the detection process by denaturing the target RNA, dissociating the duplexes and secondary structure hybridization. At the conclusion of the hybridization period, S1 nuclease reagent was added to each sample to digest all nonprotected nucleotides at 50C for 60-90 min. […]
With `CCOP(=O)(OCC)Oc1cc(C)nc(C(C)C)n1` the outcome was “inactive”.
`O=c1ccc(=O)[nH][nH]1` was tested, and the outcome was “inactive”.
With `CC(=NC#N)N(C)Cc1ccc(Cl)nc1` the outcome was “inactive”.
In the case of `Cc1ccn2nc(S(=O)(=O)Nc3c(F)cccc3F)nc2n1`, the outcome is reported as “inactive”.
With `CCCOc1nn(C(=O)NS(=O)(=O)c2ccccc2C(=O)OC)c(=O)n1C` the outcome was “inactive”.
For `COc1cc(OC)nc(Sc2cccc(Cl)c2C(=O)O)n1`, the outcome was “inactive”.
`CCC(CC)Nc1c([N+](=O)[O-])cc(C)c(C)c1[N+](=O)[O-]` was tested, and the outcome was “inactive”.
With `C[N+]1(C)CCCCC1` the outcome was “inactive”.
With `CCOP(=O)(SC(C)CC)N1CCSC1=O` (configuration not stated) the outcome was “inactive”.
`COc1cccc(C(=O)NN(C(=O)c2cc(C)cc(C)c2)C(C)(C)C)c1C` was tested, and the outcome was “inactive”.
With `CCCCSP(=O)(SCCCC)SCCCC` the outcome was “inactive”.
`CCc1cnc(C2=NC(C)(C(C)C)C(=O)N2)c(C(=O)O)c1` (configuration not stated) was tested, and the outcome was “inactive”.
`COP(=O)(NC(C)=O)SC` (configuration not stated) was tested, and the outcome was “inactive”.
For `CCC(=NOC/C=C/Cl)C1=C(O)CC(C2CCOCC2)CC1=O` (configuration not stated), the outcome was “inactive”.
In the case of `CCc1cccc(CC)c1N(COC)C(=O)CCl`, the outcome is reported as “inactive”.
`C#CCC1=C(C)C(OC(=O)C2C(C=C(C)C)C2(C)C)CC1=O` (configuration not stated) was tested, and the outcome was “inactive”.
For `CN(C)NC(=O)CCC(=O)O`, the outcome was “inactive”.
For `O=C(O)c1cc(Oc2ccc(C(F)(F)F)cc2Cl)ccc1[N+](=O)[O-]`, the outcome was “inactive”.
For `CCCSP(=O)(OCC)Oc1ccc(Br)cc1Cl` (configuration not stated), the outcome was “inactive”.
For `CC[C@H](C)[C@H]1O[C@]2(C=C[C@@H]1C)C[C@@H]1C[C@@H](C/C=C(\C)[C@@H](O[C@H]3C[C@H](OC)[C@@H](O[C@H]4C[C@H](OC)[C@@H](NC)[C@H](C)O4)[C@H](C)O3)[C@@H](C)/C=C/C=C3\CO[C@@H]4[C@H](O)C(C)=C[C@@H](C(=O)O1)[C@]34O)O2`, the outcome was “inactive”.
`S=C1NCCN1` was tested, and the outcome was “inactive”.
For `CN(C)C(=O)Nc1cccc(C(F)(F)F)c1`, the outcome was “inactive”.
With `CC(COc1ccc(Oc2ccccc2)cc1)Oc1ccccn1` (configuration not stated) the outcome was “inactive”.
In the case of `CCCSP(=O)(OCC)SCCC`, the outcome is reported as “inactive”.
In the case of `CN1COCN(Cc2cnc(Cl)s2)C1=N[N+](=O)[O-]`, the outcome is reported as “inactive”.
With `CN(C)[C@@H]1C(=O)C(C(N)=O)=C(O)[C@@]2(O)C(=O)C3=C(O)c4c(O)cccc4[C@@](C)(O)[C@H]3[C@H](O)[C@@H]12` the outcome was “inactive”.
For `Cc1nn(-c2cc(NS(C)(=O)=O)c(Cl)cc2Cl)c(=O)n1C(F)F`, the outcome was “inactive”.
In the case of `CCOC(=O)CC(SP(=O)(OC)OC)C(=O)OCC` (configuration not stated), the outcome is reported as “inactive”.
With `Nc1c(Cl)cc([N+](=O)[O-])cc1Cl` the outcome was “inactive”.
For `CCCCN(CC)c1c([N+](=O)[O-])cc(C(F)(F)F)cc1[N+](=O)[O-]`, the outcome was “inactive”.
`CCCCOC(=O)c1ccccc1C(=O)O` was tested, and the outcome was “inactive”.
For `CC(Oc1cccc(Cl)c1)C(=O)O` (configuration not stated), the outcome was “inactive”.
